# Measurements taken from PubChem BioAssay (NCATS).
# Several values for one entry are separate records, joined by “and”; a condition that tells them apart may be missing. Equal values may be shown once. Results filed as inconclusive are left out. Entries that show only a call come without a potency. Values without a mark were called inactive. Activity calls are given as the source filed them. Calls follow the shape of the dose curve; as a rule, active = well fitted curve in the direction sought with a large enough effect; inconclusive = small, poorly fitted or top-dose-only effect, or another doubt; inactive = no such curve, though single readings can be large; an effect the other way counts as inactive or inconclusive.
# Experiments:
# [1] = target: Cellular tumor antigen p53 (Homo sapiens) (UniProt P04637); assay: Primary qHTS for small molecule compounds that upregulate eGFP-tagged delta133p53alpha (in N-terminal) cells. (AID 2060322); conditions: NCI-H358 eGFP-delta133p53alpha fluorescence, 24 h; activation: stronger effect = higher value; also: nearly all actives have a fitted effect of over 75% in size; also: potency is read from the fitted curve at half-maximal effect
# Chain of Cellular tumor antigen p53 (Homo sapiens) (P04637 whole entry, looked up): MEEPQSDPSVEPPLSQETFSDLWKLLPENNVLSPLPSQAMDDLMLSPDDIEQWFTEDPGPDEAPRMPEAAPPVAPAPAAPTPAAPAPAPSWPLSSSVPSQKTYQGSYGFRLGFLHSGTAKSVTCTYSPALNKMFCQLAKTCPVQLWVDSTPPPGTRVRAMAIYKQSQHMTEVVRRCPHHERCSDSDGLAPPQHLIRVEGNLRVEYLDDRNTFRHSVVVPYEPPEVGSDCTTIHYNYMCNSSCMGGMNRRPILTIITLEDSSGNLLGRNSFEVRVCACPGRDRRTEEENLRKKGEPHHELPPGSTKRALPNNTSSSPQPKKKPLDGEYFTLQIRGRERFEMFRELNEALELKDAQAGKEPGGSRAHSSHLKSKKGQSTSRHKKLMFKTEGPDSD
# Summary of the method: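 NCI-H358 cells pre-induced 24 h with 10 ng/ml doxycycline to express N-terminal eGFP-delta133p53alpha, then dosed 24 h at 37C without doxycycline; fixed, Hoechst-stained, GFP intensity by laser scanning cytometry, normalized to DMSO (0%) and 57.5 uM 5-azacytidine (100%).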
# [2] = target: Aldehyde dehydrogenase, mitochondrial (Homo sapiens) (UniProt P05091); assay: qHTS for Inhibitors of the Aldehyde Dehydrogenase Family (ALDH2) Primary screen (AID 2061308); conditions: ALDH2 enzyme inhibition qHTS, 1536-well; series mostly up to 56 µM; also: nearly all actives have a fitted effect of over 55% in size
# [3] = target: Retinaldehyde dehydrogenase 3 (Homo sapiens) (UniProt P47895); assay: qHTS for Inhibitors of the Aldehyde Dehydrogenase Family (ALDH1A3) Validation screen (AID 2061312); conditions: ALDH1A3 enzyme inhibition qHTS validation, fluorescence; series mostly up to 84.7 µM; also: nearly all actives have a fitted effect of over 45% in size; also: potency is read from the fitted curve at half-maximal effect
# [4] = target: Retinaldehyde dehydrogenase 3 (Homo sapiens) (UniProt P47895); assay: qHTS for Inhibitors of the Aldehyde Dehydrogenase Family (ALDH1A3) Primary screen (AID 2061315); conditions: ALDH inhibition qHTS; series mostly up to 56 µM
# [5] = BET inhibitor-based combinations targeting novel dependencies in MECOM-rearranged (r) AML: SET-2 cell line (AID 2202231); conditions: SET-2 AML cells viability, CellTiter-Glo luminescence, 48 h; viability: stronger effect = lower value, concentration not given here; also: nearly all actives have a fitted effect of over 35% in size; also: potency is read from the fitted curve at half-maximal effect
# Summary of the method: (§1)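 A 48 hr incubation preceded viability reading by CellTiter-Glo, with 15 min room-temperature development. Dose series had 11 points; normalization used DMSO and empty wells; AUC was computed and mean-centered per line as Z-AUC.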
# [6] = BET inhibitor-based combinations targeting novel dependencies in MECOM-rearranged (r) AML: OCI-AML3 cell line (AID 2202232); conditions: CellTiter-Glo luminescence, 48 h; Potency: OCI-AML3 viability; series mostly up to 46 µM; also: nearly all actives have a fitted effect of over 35% in size; also: potency is read from the fitted curve at half-maximal effect
# Summary of the method: as §1
# [7] = BET inhibitor-based combinations targeting novel dependencies in MECOM-rearranged (r) AML: UCSD-AML1 cell line (AID 2202235); conditions: UCSD-AML1 AML cells viability, CellTiter-Glo, 48 h; series mostly up to 46 µM; also: nearly all actives have a fitted effect of over 40% in size; also: potency is read from the fitted curve at half-maximal effect
# Summary of the method: (§2)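 Each compound is tested in an 11-point concentration series against 500 seeded cells/well for 48 hr. The luminescent viability signal is normalized to DMSO and blank wells, then reduced to AUC and a cell-line-centred Z-AUC.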
# [8] = BET inhibitor-based combinations targeting novel dependencies in MECOM-rearranged (r) AML: AML-191 cell line (AID 2202236; also: nearly all actives have a fitted effect of over 35% in size; also: potency is read from the fitted curve at half-maximal effect); conditions: AML-191 viability, CellTiter-Glo luminescence, 48 h; series mostly up to 46 µM
# Summary of the method: as §1
# [9] = BET inhibitor-based combinations targeting novel dependencies in MECOM-rearranged (r) AML: AML-194 cell line (AID 2202237; also: nearly all actives have a fitted effect of over 40% in size; also: potency is read from the fitted curve at half-maximal effect); conditions: AML-194 (MECOM-r AML) viability, CellTiter-Glo, 48 h; series mostly up to 46 µM
# Summary of the method: as §1
# [10] = BET inhibitor-based combinations targeting novel dependencies in MECOM-rearranged (r) AML: MV-4-11 cell line (AID 2202233); conditions: MV-4-11 AML viability, CellTiter-Glo luminescence, 48 h; series mostly up to 46 µM; also: nearly all actives have a fitted effect of over 45% in size; also: potency is read from the fitted curve at half-maximal effect
# Summary of the method: as §2
# [11] = BET inhibitor-based combinations targeting novel dependencies in MECOM-rearranged (r) AML: HNT-34 cell line (AID 2202234); conditions: HNT-34 AML viability, CellTiter-Glo luminescence, 48 h; series mostly up to 46 µM; also: nearly all actives have a fitted effect of over 35% in size; also: potency is read from the fitted curve at half-maximal effect
# Summary of the method: as §2
Structure (SMILES),activation [1],Potency [2],Potency [3],Potency [4],viability [5],Potency [6],Potency [7],Potency [8],Potency [9],Potency [10],Potency [11],Potency [1],Potency [5]
CN1CC[C@@H](NC(=O)Nc2ccc(C#N)cc2)C[C@@H]1c1nc2ccccc2[nH]1,-0.477%,inactive,3980 nM (active),inactive,117%,inactive,inactive,inactive,inactive,,,,
CCNC(=O)CCC/C=C\C[C@@H]1[C@@H](/C=C/C(O)CCc2ccccc2)[C@@H](O)C[C@@H]1O (stereo partly specified),-11.9%,inactive,inactive,inactive,121%,,inactive,inactive,,inactive,inactive,,
Cn1cncc1C(N)(c1ccc(Cl)cc1)c1ccc2c(c1)c(-c1cccc(Cl)c1)cc(=O)n2C (stereo unspecified),,inactive,inactive,inactive,,,372 nM (active),4170 nM (active),20900 nM (active),5250 nM (active),263 nM (active),26.9 µM (active),14800 nM (active)
COc1ccc(CCC(=O)Nc2nc3ccc(Cl)cc3s2)cc1OC,9.8% and 1.91%,inactive,inactive,inactive,120%,inactive,inactive,,inactive,inactive,,,
CC(C)N(C[C@H]1O[C@@H](n2cnc3c(N)ncnc32)[C@H](O)[C@@H]1O)C1CC(CCc2nc3ccc(C(C)(C)C)cc3[nH]2)C1 (stereo partly specified),15.8% and 10%,inactive,inactive,inactive,125%,inactive,inactive,inactive,inactive,,inactive,,
COC(=O)N(C)c1c(N)nc(-c2nn(Cc3ccccc3F)c3ncccc23)nc1N,-15.8%,inactive,inactive,inactive,119%,inactive,,inactive,inactive,inactive,,,
Cc1csc(NC(=O)c2sc3nc4c(c(C(F)(F)F)c3c2N)CCC4)n1,-4.78%,inactive,inactive,inactive,97.5%,,inactive,inactive,,inactive,inactive,,
C[C@H]1Oc2cc(cnc2N)-c2c(nn(C)c2C#N)CN(C)C(=O)c2ccc(F)cc21,1.43% and -2.96%,inactive,inactive,inactive,98.3%,,,1320 nM (active),,18600 nM (active),,,
CC[C@H](CC#N)OC(=O)N[C@@H](C)c1cccc(NC(=O)Nc2ccc(-c3cnco3)c(OC)c2)c1,7.84% and -10.5%,inactive,inactive,inactive,,468 nM (active),296 nM (active),,,235 nM (active),525 nM (active),,
COCCN1CCN(Cc2ccc(-c3n[nH]c4c3C(=O)c3c(NC(=O)NN5CCOCC5)cccc3-4)cc2)CC1,,inactive,inactive,inactive,,166 nM (active),148 nM (active),,332 nM (active),26.3 nM (active),166 nM (active),0.0757 µM (active),
CCCCOc1nc(N)c2c(n1)N(Cc1cccc(CN3CCCC3)c1)CC(=O)N2,5.73%,inactive,inactive,inactive,111%,,inactive,inactive,,,,,
CC1(C)Cc2c(-c3ccccc3)c(-c3ccc(Cl)cc3)c(CC(=O)O)n2C1,-18.1% and -12.4%,inactive,inactive,inactive,104%,,inactive,inactive,inactive,23500 nM (active),,,
CS(=O)(=O)c1ccc(-c2nnc(/C=C/c3nnc(-c4ccc(C#N)cc4)o3)n2-c2ccccc2Cl)nc1,-4.77%,inactive,inactive,inactive,111%,,inactive,,inactive,10500 nM (active),inactive,,
CN(C)N(C)C(=O)[C@@]1(Cc2ccccc2)CCCN(C(=O)[C@@H](Cc2c[nH]c3ccccc23)NC(=O)C(C)(C)N)C1,-17.2%,inactive,inactive,inactive,113%,,inactive,inactive,inactive,,16600 nM (active),,
CCN(CC)CCNC(=O)c1ccc2nc(-c3ccccc3)c(-c3ccc(CN4CCC(n5c(=O)[nH]c6ccccc65)CC4)cc3)nc2c1,,inactive,inactive,inactive,,8330 nM (active),,9340 nM (active),7420 nM (active),6610 nM (active),8330 nM (active),4.32 µM (active) and 8.49 µM (active),
CC1(C)CCC(c2ccc(Cl)cc2)=C(CN2CCN(c3ccc(C(=O)NS(=O)(=O)c4ccc(N[C@H](CCN5CCOCC5)CSc5ccccc5)c(S(=O)(=O)C(F)(F)F)c4)cc3)CC2)C1,,inactive,inactive,inactive,,,1050 nM (active),742 nM (active),833 nM (active),332 nM (active),468 nM (active),26.9 µM (active),1320 nM (active)
O=C(O)C[C@H](O)C[C@H](O)/C=C/c1c(C2CC2)nc2ccccc2c1-c1ccc(F)cc1,15.3%,inactive,inactive,inactive,,1050 nM (active),2630 nM (active),,13200 nM (active),2090 nM (active),2950 nM (active),,

Structure (SMILES),activation [1],Potency [2],Potency [3],Potency [4],viability [5],Potency [6],Potency [7],Potency [8],Potency [9],Potency [10],Potency [11],Potency [1],Potency [5]
Cc1nn(C)c(COc2ccc(N3CCN(S(=O)(=O)N(C)C)CC3)cc2)c1-c1cccc2c(CCCOc3cccc4ccccc34)c(C(=O)O)n(CCN3CCOCC3)c12,-22.8%,inactive,inactive,inactive,112%,,inactive,inactive,inactive,6610 nM (active),,,
COc1cc2c(NC3CCN(CC4CCCCC4)CC3)nc(N3CCCN(C(C)C)CC3)nc2cc1OCCCN1CCCCC1,,inactive,inactive,inactive,104%,,10500 nM (active),9340 nM (active),16600 nM (active),6610 nM (active),,43.2 µM (active),
O=C(O)Cn1nnc(-c2cc(N3CCC(Oc4cc(F)ccc4Br)CC3)no2)n1,22.3% and 6.21%,inactive,inactive,inactive,127%,,,inactive,,inactive,inactive,,
Cc1cc(Nc2ncnc3ccc(-c4ccc(CNCCS(C)(=O)=O)o4)cc23)ccc1Oc1ccn2ncnc2c1,23.7% and 4.3%,inactive,inactive,inactive,75.4%,,,inactive,inactive,,inactive,,
O=C(NCC(=O)N1CC[C@H](NC2CCC(O)(c3ccc(-c4ncccn4)cn3)CC2)C1)c1cccc(C(F)(F)F)c1 (stereo partly specified),5.25%,inactive,inactive,inactive,98.1%,,inactive,inactive,,,inactive,,
CCO[C@@H]1OC(=O)C[C@@H]1NC(=O)[C@@H]1CCCN1C(=O)[C@@H](NC(=O)c1ccc(N)c(Cl)c1)C(C)(C)C,-7.64%,inactive,inactive,inactive,112%,,inactive,,inactive,inactive,inactive,,
Cc1cnc(Nc2cccc(CN3CCOCC3)c2)nc1Nc1cccc(S(=O)(=O)NC(C)(C)C)c1,11%,inactive,inactive,inactive,,,1320 nM (active),1660 nM (active),1320 nM (active),332 nM (active),1660 nM (active),,2630 nM (active)
O=C(NC[C@H](O)CN1CCc2ccccc2C1)c1cc(NC2COC2)ncn1,11.2% and -21.4%,inactive,inactive,inactive,97%,,inactive,,inactive,,inactive,,
CC(C)(C)OC(=O)N[C@H]1CCCCCC=C[C@@H]2C[C@@]2(C(=O)NS(=O)(=O)C2CC2)NC(=O)[C@@H]2C[C@@H](OC(=O)N3Cc4cccc(F)c4C3)CN2C1=O,5.4%,inactive,inactive,inactive,102%,,inactive,inactive,inactive,,inactive,,
NC1(C(=O)N[C@@H](CCO)c2ccc(Cl)cc2)CCN(c2ncnc3[nH]ccc23)CC1,7.49%,inactive,inactive,inactive,,6610 nM (active),1480 nM (active),,,4170 nM (active),10500 nM (active),,
O=P(O)(O)C(O)(Cc1cccnc1)P(=O)(O)O,20.9% and -4.4% and 7.64%,inactive,inactive,inactive,110%,,inactive,inactive,inactive,,inactive,,
CC(=O)N1CCN(CCOc2ccc(C3CCN(C4=Nn5c(nnc5C(F)(F)F)CC4)CC3)cc2)CC1,-2.39%,inactive,inactive,inactive,,,inactive,inactive,,,inactive,,14800 nM (active)
C[C@@]1(c2cc(-c3cncnc3)c(F)cc2F)CCSC(N)=N1,19.2% and -1.91%,inactive,inactive,inactive,,inactive,inactive,inactive,,inactive,,,
Nc1ncnc2c1c(-c1cccc(OCc3ccccc3)c1)cn2C1CC(CN2CCC2)C1 (stereo unspecified),26% and 8.59%,inactive,inactive,inactive,,,,,16600 nM (active),,18600 nM (active),,16600 nM (active)
CC(C)N(CCCNC(=O)Nc1ccc(C(C)(C)C)cc1)C[C@H]1O[C@@H](n2ccc3c(N)ncnc32)[C@H](O)[C@@H]1O,-20% and -29.1%,inactive,inactive,inactive,93.2%,,inactive,inactive,inactive,,,,
CC[C@@]1(O)C(=O)OCc2c1cc1n(c2=O)Cc2cc3cc(O)ccc3nc2-1,,inactive,inactive,inactive,,14.8 nM (active),13.2 nM (active),,20.9 nM (active),6.6 nM (active),7.4 nM (active),1.51 µM (active) and 19.3 µM (active),
